PREPL inhibitor: PREPL enzyme inhibitors, primary screen, biochemical, fluorescence polarization | AID 2751, 2010 | recombinant PREPL, fluorescence polarization activity-based probe | Prolyl endopeptidase-like (Homo sapiens), Q4J6C6 | inhibition, % at 5.96 µM | 320,000 compounds, 0.68% hits; in the data active = inhibition above about 43%;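 note: 0% = enzyme with DMSO and 100% = wells lacking enzyme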
Target sequence (Q4J6C6 whole entry, looked up): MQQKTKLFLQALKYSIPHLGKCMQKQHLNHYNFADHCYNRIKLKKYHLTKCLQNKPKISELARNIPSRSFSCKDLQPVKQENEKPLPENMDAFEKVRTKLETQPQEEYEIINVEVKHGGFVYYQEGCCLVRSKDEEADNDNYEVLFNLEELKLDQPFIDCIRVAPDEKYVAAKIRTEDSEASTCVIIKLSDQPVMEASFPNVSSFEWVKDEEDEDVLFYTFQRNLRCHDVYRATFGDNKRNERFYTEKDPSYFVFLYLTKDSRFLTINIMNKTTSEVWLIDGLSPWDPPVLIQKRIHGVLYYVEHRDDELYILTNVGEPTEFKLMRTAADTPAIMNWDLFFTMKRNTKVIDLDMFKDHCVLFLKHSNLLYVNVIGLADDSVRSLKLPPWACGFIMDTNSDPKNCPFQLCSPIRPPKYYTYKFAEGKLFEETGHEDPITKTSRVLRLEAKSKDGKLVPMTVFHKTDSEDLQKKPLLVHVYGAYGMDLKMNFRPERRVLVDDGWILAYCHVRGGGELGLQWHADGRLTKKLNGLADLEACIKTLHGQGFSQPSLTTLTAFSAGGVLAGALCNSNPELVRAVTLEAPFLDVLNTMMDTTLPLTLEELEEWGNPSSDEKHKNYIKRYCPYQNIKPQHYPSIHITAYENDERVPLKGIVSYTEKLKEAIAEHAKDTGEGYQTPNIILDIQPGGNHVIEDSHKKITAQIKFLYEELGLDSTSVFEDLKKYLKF
NadD inh: inhibitors of S. aureus NadD, primary screen, biochemical, colorimetric, uHTS; Nicotinate-nucleotide adenylyltransferase NadD (Staphylococcus aureus N315); purified NadD enzyme, colorimetric absorbance read-out; inhibition, % at 20 µM; 360,000 compounds, 0.78% hits; in the data active = inhibition above about 26%
Rpn11 block: Rpn11 (PSMD14) deubiquitinase inhibitors, primary screen, biochemical, fluorescence polarization, uHTS. 360,000 compounds, 0.59% hits. 26S proteasome non-ATPase regulatory subunit 14 (Homo sapiens), O00487. inhibition, % at 20 µM. human 26S proteasome, Ub4-pepOG fluorescence polarization; 20S core pre-blocked with epoxomicin;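 active = inhibition at 20 µM, scaled to each plate's controls, above about 33%, limit read from the data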
PP5 inh: PP5 phosphatase inhibitors, primary screen, biochemical, fluorescence | Serine/threonine-protein phosphatase 5 (Homo sapiens), P53041 | purified PP5c, OMFP substrate fluorescence | inhibition, % at 6.7 µM | 320,000 compounds, 0.18% hits | AID 1987, 2009;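 active = inhibition above the campaign's mean inhibition across all tested compounds plus 3 SD, cut at about 9.5% in these data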;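 note: 0% = DMSO only and 100% = 100 µM cantharidin control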
PP1 counter: PP1-alpha phosphatase inhibitors, primary screen, counter-screen for PP5 inhibitor project, biochemical, fluorescence, OMFP substrate, single point | Serine/threonine-protein phosphatase PP1-alpha catalytic subunit (Homo sapiens), P62136 | purified PP1alpha | inhibition, % at 6.7 µM | 320,000 compounds, 0.9% hits | AID 2235, 2010;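 active = inhibition above the mean inhibition of all tested compounds plus 3 SD, computed separately for each screening campaign, cut at about 15% in these data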
Starred values were filed as active, the others as inactive. Sampled rows, rich in hits. Any-hit rate of the full collection: about 2.4%.

For Cc1ccc2c(=O)c(C(=O)NCc3cccs3)c[nH]c2c1 the results were PREPL inhibitor 74*, NadD inh -4, Rpn11 block -9, PP5 inh 0 and PP1 counter 2.
For O=C(c1cnn2c(C(F)F)cc(-c3ccccc3)nc12)N1CCSCC1 the results were PREPL inhibitor -2, NadD inh -4, Rpn11 block -3, PP5 inh 2 and PP1 counter -2.
`c1ccc(Oc2nc(-c3ccccn3)nc3ccccc23)cc1` gave PREPL inhibitor 3, NadD inh 0, Rpn11 block -4, PP5 inh 1 and PP1 counter 16*.
Screening O=C(NCc1ccc(F)cc1)c1cccc2c1C(=O)c1ccc(N3CCC(Cc4ccccc4)CC3)cc1S2(=O)=O returned PREPL inhibitor -2, NadD inh 16 and Rpn11 block -169.
For O=C1Nc2ccccc2N(C(=O)c2c(F)cccc2F)C1c1nc2ccccc2[nH]1 (centres undefined) the results were NadD inh 12.
`CCCN1CCc2c(sc3nc(SCC)n(-c4ccccc4)c(=O)c23)C1` gave NadD inh 11 and Rpn11 block 36.
Screening O=C(C1=C[C@H](c2ccc3c(c2)OCO3)C[C@H](OCCCCO)O1)N1CCN(Cc2ccc3c(c2)OCO3)CC1 returned PREPL inhibitor 26, NadD inh 0, Rpn11 block 10, PP5 inh 2 and PP1 counter -1.
For Cc1cc(C)cc(-n2c3ccc(NC(=O)Cc4cccc5ccccc45)cc3c(=O)n2C)c1 the results were NadD inh 11 and Rpn11 block 6.
`Cn1c(COc2ccccc2O)[n+](C)c2ccccc21` gave PREPL inhibitor 2, NadD inh -4, Rpn11 block -5, PP5 inh -1 and PP1 counter -3.
c1ccc2[nH]c(NCCCN3CCOCC3)nc2c1 was read as PREPL inhibitor -10, NadD inh 2, Rpn11 block -6, PP5 inh -1 and PP1 counter -4.
`CC1(C2CC2)NC(=O)N(CC(=O)Nc2ccc(Cl)c([N+](=O)[O-])c2)C1=O` (centres undefined) gave PREPL inhibitor 6, NadD inh 1, Rpn11 block 0, PP5 inh 0 and PP1 counter -1.
`O=C1C=C(C2OC(CO)C(O)C2O)C(=O)N1` (centres undefined) gave NadD inh 6 and Rpn11 block 0.
For Cc1cc2cc(C(c3nnnn3Cc3ccco3)N3CCc4ccccc4C3)c(=O)[nH]c2cc1C (centres undefined) the results were PREPL inhibitor -44, NadD inh 13, Rpn11 block 8, PP5 inh 3 and PP1 counter 15*.
CCC(C)Sc1cc(-c2nc3ccccn3c2NC2CCCCC2)ccc1OC (centres undefined) was read as PREPL inhibitor 10, NadD inh 13, Rpn11 block 2, PP5 inh 6 and PP1 counter 13.
For Cc1ccc(N/N=C2\CS(=O)(=O)N(C)c3ccsc32)cc1 the results were PREPL inhibitor 72*, NadD inh -7, Rpn11 block 4, PP5 inh 7 and PP1 counter 2.
`COC(=O)C(C)(C)ONC(=O)Nc1ccccc1Cl` gave PREPL inhibitor 7, NadD inh 7, Rpn11 block 0, PP5 inh -2 and PP1 counter -4.
Screening Nc1nc(-c2ccco2)c(-c2ccco2)s1 returned PREPL inhibitor 11, NadD inh 16, Rpn11 block -37, PP5 inh 0 and PP1 counter 3.
Brc1ccc2c(c1)C(c1ccc(N3CCOCC3)cc1)=NNC(c1cccs1)=N2 was read as PREPL inhibitor 29, NadD inh 29, PP5 inh 8 and PP1 counter 1.
CC1(Cc2cccc(C(F)(F)F)c2)C(=O)Nc2ccc(-c3ccc(F)c(Cl)c3)cc21 (centres undefined) was read as NadD inh -2 and Rpn11 block 7.
For COc1ccc(CN(C)CC(=O)c2c(N)n(Cc3ccccc3)c(=O)n(C)c2=O)c(OC)c1 the results were PREPL inhibitor 47*, NadD inh -2, Rpn11 block -5, PP5 inh 1 and PP1 counter -2.
Screening O=C(CSc1nc2ccccc2c(=O)[nH]1)N1CCN(S(=O)(=O)c2ccccc2)CC1 returned PREPL inhibitor 12, NadD inh 9, Rpn11 block 3, PP5 inh 0 and PP1 counter 0.
`COc1cccc(C(O)c2nc(-c3cccc(F)c3)cs2)c1` (centres undefined) gave NadD inh -5 and Rpn11 block -1.
For C#CCOCCOCCOCCNc1nc(N2CCOCC2)nc(N2CCN(C(=O)[C@H](Cc3cc4ccccc4[nH]3)n3cc([C@@H](N)CC(C)C)nn3)CC2)n1 the results were PREPL inhibitor 43, NadD inh 6, Rpn11 block 10, PP5 inh 0 and PP1 counter 3.
COc1ccccc1OCc1nnc(SCC(=O)c2cc(Cl)ccc2OC)o1 was read as PREPL inhibitor -2, NadD inh -4, Rpn11 block -3, PP5 inh 3 and PP1 counter 17*.
Screening CCCNC(=O)Cn1cnc2sc(C(=O)NCCN(CC)CC)c(C)c2c1=O returned PREPL inhibitor -2, NadD inh 2, Rpn11 block 1, PP5 inh 5 and PP1 counter 16*.
`CN(C)c1ccc(/C=C(/NC(=O)c2ccccc2)C(=O)N/N=C/c2ccc([N+](=O)[O-])c(O)c2)cc1` gave PREPL inhibitor 12, NadD inh 41*, Rpn11 block 11, PP5 inh 3 and PP1 counter 12.
Screening CC(C)c1ccc2[nH]c(O)c(N=NC(=O)c3cccc(S(=O)(=O)Nc4ccccc4Cl)c3)c2c1 returned PREPL inhibitor 18, NadD inh 38*, Rpn11 block 1, PP5 inh -1 and PP1 counter -2.
For Cc1cccc(C(C)C)c1NC(=O)c1ccc(COc2ccc3c(C)cc(=O)oc3c2)cc1 the results were PREPL inhibitor -10, NadD inh 23, Rpn11 block 7, PP5 inh 4 and PP1 counter 17*.
Screening O=C1/C(=C/c2ccc(F)cc2)SC(=S)N1CC(=O)N1CCCCC1c1cccnc1 (centres undefined) returned PREPL inhibitor 22, NadD inh 23, Rpn11 block 16, PP5 inh 1 and PP1 counter 16*.
For CCOc1cc(CNCC2CCCO2)cc(Br)c1OCC(N)=O (centres undefined) the results were PREPL inhibitor -2, NadD inh -2, Rpn11 block 1, PP5 inh 2 and PP1 counter 17*.

Compound activity (PubChem BioAssay)
